Compounds with a hit are over-represented: about 7.4% of the library has one in this group of screens.
FLuc counter: firefly luciferase modulation, counter-screen for miR-21 project; P08659; purified FLuc, Km substrates, luminescence inhibition; Potency, µM (highest dose often 57.5 µM), inactives show top-dose activity change, negative = inhibition, usual class: inhibitors; 6.9% of 360,000 active; AID 588342;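 also: plate controls were vehicle for no effect and reference inhibitor for full effect; nearly all actives have a fitted effect of over 55% in size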
Target sequence (P08659 whole entry, looked up): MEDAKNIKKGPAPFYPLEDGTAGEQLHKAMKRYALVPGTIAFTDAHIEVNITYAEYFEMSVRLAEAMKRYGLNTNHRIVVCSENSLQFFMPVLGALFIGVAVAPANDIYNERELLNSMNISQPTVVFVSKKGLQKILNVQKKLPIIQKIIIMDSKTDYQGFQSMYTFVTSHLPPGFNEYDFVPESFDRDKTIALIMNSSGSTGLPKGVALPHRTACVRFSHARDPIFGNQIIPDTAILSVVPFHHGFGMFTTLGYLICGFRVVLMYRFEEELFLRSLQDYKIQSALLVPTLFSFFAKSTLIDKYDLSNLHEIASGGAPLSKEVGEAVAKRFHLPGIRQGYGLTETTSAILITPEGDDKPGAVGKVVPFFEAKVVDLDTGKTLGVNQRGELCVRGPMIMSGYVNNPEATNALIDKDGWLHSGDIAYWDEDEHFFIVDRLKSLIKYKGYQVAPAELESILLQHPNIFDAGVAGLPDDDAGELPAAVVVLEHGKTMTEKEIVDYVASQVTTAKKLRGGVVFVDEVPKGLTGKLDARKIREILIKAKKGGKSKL
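Purified P. pyralis luciferase (10nM final) with 10uM D-luciferin and 10uM ATP (Km levels) in 50mM Tris acetate pH 7.5, 10mM Mg acetate, 0.01% Tween-20, 0.05% BSA; qHTS 6-point titration, ~60 µM downward; luminescence read.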
Luc counter: counter-screen: inhibitors of Kinase-Glo firefly luciferase. Q27757. Kinase-Glo luciferase, ATP luminescence, 8 min. Potency, µM (doses to about 38.3 µM), for inactives: at the top dose activity change, negative = inhibition, hits mostly inhibitors. 0.28% of 200,000 active. AID 1379; also: % is scaled to controls: 0 for no effect and ±100 for the full control effect; nearly all actives have a fitted effect of over 60% in size
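Light output from Kinase-Glo luciferase with luciferin and 10 uM ATP in 50 mM imidazole pH 7.2, KCl, MgCl2, Tween 20, BSA; compound pin-delivered, 8-min ambient incubation, then luminescence read.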
ELG1 genotox: induces genotoxicity in HEK293T cells with luciferase-tagged ELG1. Potency, µM (top dose mostly 46 µM), inactives show at the top dose activity change, positive = activation, most hits filed as activators. 1.3% of 330,000 active. HEK293T ELG1-luciferase reporter, luminescence, 16 h; also: % of control where 0% means no effect; nearly all actives have a fitted effect of over 60% in size
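Genotoxic stress is detected as increased luminescence from luciferase-tagged ELG1 in HEK293T cells, measured with ONE-Glo after a 16 hr treatment at 37 °C.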
NPC1 promoter act: NPC1 promoter activation | Huh7 NPC1 promoter luciferase reporter, 24 h | Potency, µM (titrated, usually from 9.22 µM), without a hit: top-dose activation, most hits filed as activators | 2.4% of 320,000 active | AID 485313; also: % of control where 0% means no effect; nearly all actives have a fitted effect of over 60% in size
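Huh7 reporter cells (NPC1 promoter driving luciferase) are dosed with compound for 24 h at 37 °C, 5% CO2; luciferase detection reagent is then added and luminescence measured after 10 min at ambient temperature.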
SMN2 splice enh: enhancers of SMN2 splice variant expression | HEK293 SMN2-luciferase splicing reporter, luminescence, 30-36 h | Potency, µM (top dose mostly 46.1 µM), for the others: top-dose activity change, positive = activation, most hits filed as activators | 2.8% of 210,000 active; also: % of control where 0% means no effect; nearly all actives have a fitted effect of over 55% in size
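HEK293 cells carry an SMN2 […]–luciferase reporter in which exon 7 inclusion puts luciferase in frame. Cells were plated 10-12 h before compound addition, then incubated 30-36 h at 37C. ONE-Glo luminescence was read; sodium butyrate at 4.5 mM final served as control.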
Rab9 prom act: activates the Rab9 promoter. Potency, µM (series often up to 9.22 µM), without a hit: at the highest dose activation, negative = inhibition, hits mostly activators. AID 485297. 2.8% of 320,000 active. Huh7 Rab9 promoter-luciferase reporter, luminescence, 24 h; also: % of control where 0% means no effect; nearly all actives have a fitted effect of over 60% in size
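Rab9 promoter-driven luciferase in stably transfected Huh7 cells; 1500 cells/well rested 2 h, exposed to compound in DMSO for 24 h at 37 °C, 5% CO2. Luminescence read 10 min after adding luciferase reagent at ambient temperature.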
Starred values were filed as active, the others as inactive; ? = inconclusive; . = no result shown; [ ] = remark or other dose. Calls follow the shape of the dose curve; as a rule, active = well fitted curve in the direction sought with a large enough effect; inconclusive = small, poorly fitted or top-dose-only effect, or another doubt; inactive = no such curve, though single readings can be large; an effect the other way counts as inactive or inconclusive. Potency is read from the fitted curve at half-maximal effect.

SMILES	FLuc counter	Luc counter	ELG1 genotox	NPC1 promoter act	SMN2 splice enh	Rab9 prom act
O=C(CSc1nnc(-c2cccnc2)n1Cc1ccco1)Nc1nc(-c2ccc(F)cc2)cs1	15.1µM*	0.7%	-6.9%	1.5%	-53.3%	-1.9%
COc1ccc(OC)c(NC(=O)c2ccc(OCC(=O)N3CCOCC3)c(OC)c2)c1	-0.3%	.	1.3%	-6.6%	.	1.3%
O=C(COc1ccccc1)Nc1cccc(-c2ccc(N3CCOCC3)nn2)c1	1.9µM*	.	2.31µM*	1.78µM*	.	1.26µM*
CCOC(=O)c1c(-c2ccccc2)oc2ccc(NS(=O)(=O)c3cc(C)c(C)cc3C)cc12	-2.5%	.	.	.	-5.5%	.
CCCCCCOc1ccc(/C(N)=N/O)cc1	12µM*	-4.8%	?	2.51µM*	25.6%	1.58µM*
CCCOc1cccc(C(=O)N(Cc2cc(OC)c(OC)c(OC)c2)C2CCS(=O)(=O)C2)c1 (stereo not given)	-5.0%	.	.	.	-3.8%	.
O=[N+]([O-])c1ccc2nc(-c3ccccc3)[nH]c2c1	5.36µM*	-23.8%	?	2.82µM*	7.08µM*	2.51µM*
COc1ccc(-c2cc(-c3ccccc3)nc3c2COc2ccccc2-3)cc1	-3.0%	.	.	.	4.7%	.
C=CCOc1cccc(CNc2cccc(C(=O)O)c2)c1	9.53µM*	.	16.2%	?	.	?
S=C(Nc1ccc(Cl)cc1)NC1CCCCC1	15.1µM*	.	-4.4%	28.9%	.	18.9%
CS(=O)(=O)N1N=C(c2ccccc2)CC1c1ccc2c(c1)OCO2 (stereo not given)	21.3µM*	-4.4%	?	3.55µM*	?	2.82µM*
CC(/C=N/NC(=O)c1cc(C(C)(C)C)[nH]n1)=C\c1ccccc1	?	0.2%	-3.2%	-1.5%	16.0%	-0.6%
CCOc1cccc(-c2nc3ccccc3c(=O)o2)c1	5.36µM*	.	.	.	?	.
O=C(Nc1ccccc1F)c1ccc(CSc2ccccc2)o1	16.9µM*	-0.6%	?	14.8%	19.2%	17.0%
CCOc1cccc(-c2csc(C3COc4ccccc4O3)n2)c1 (stereo not given)	2.13µM*	0.9%	?	?	3.98µM*	3.98µM*
C=C(C)CNCCN	.	0.5%[7.66 µM]	.	.	2.3%[9.22 µM]	.
CS(=O)(=O)N1CCC[C@@]2(CCN(C(=O)Nc3cccc(C#N)c3)C2)C1	.	-1.4%	.	.	-6.9%	.
COCCN(C(=O)C1CC1)c1nnc(-c2cccc(C)c2)s1	?	-1.0%	?	23.2%	7.0%	24.7%
COc1ccc(C(=O)N2CCc3ccccc32)cc1	?	0.5%	?	26.8%	11.2µM*	?
O=C(Nc1cccc(-c2cnc3ccccc3n2)c1)c1cccc(NC(=O)c2ccco2)c1	10.7µM*	-3.4%	-6.0%	2.1%	?	2.9%
CCOc1ccc(OC(=O)c2c(-c3ccccc3Cl)noc2C)cc1	1.6%	.	.	.	.	.
Cc1ccc(C(=O)Nc2cccc(C(=O)O)c2)cc1S(=O)(=O)N1CCCC1	0.0953µM*	.	.	.	11.2µM*	.
CCOc1ccc(NC(=S)c2ccc3ccccc3n2)cc1	?	.	15.2%	3.55µM*	.	?
O=C(Nc1nc2ccccc2[nH]1)c1ccc([N+](=O)[O-])cc1	?	-21.5%	?	1µM*	2.51µM*	0.562µM*
O=C(COC(=O)c1ccc(F)cc1F)c1ccc[nH]1	19µM*	.	2.9%	1.3%	.	-2.5%
SMILES	FLuc counter	Luc counter	ELG1 genotox	NPC1 promoter act	SMN2 splice enh	Rab9 prom act
CCC1Oc2ccccc2N(CC(=O)NCc2ccccc2)C1=O (stereo not given)	-3.8%	.	.	.	.	.
O=C(c1cc(-c2ccccc2Cl)on1)N1CCCC1	1.2µM*	.	?	?	.	?
CCN(CC)C(=O)c1c(NC(=O)c2cccc(C)c2)sc2c1CCC(C)C2 (stereo not given)	16.9µM*	.	.	.	-3.8%	.
O=C(Nc1nc2ccc(F)cc2s1)c1ccc(N2CCCC2=O)cc1	-17.5%	.	0.461µM*	0.398µM*	.	0.316µM*
COc1ccc(NC(=O)N2CCc3ccccc32)cc1	1.69µM*	?	?	0.631µM*	3.16µM*	0.398µM*
Cn1c(C(=O)NCc2ccc3c(c2)OCO3)cc2sccc21	-17.3%	1.1%	4.2%	-0.4%	8.3%	1.3%
CN(C)/N=C/c1c(O)ccc2ccccc12	?	-4.0%	0.2%	-1.9%	-32.8%	-2.6%
CC(C)NC(=O)c1onc(CSc2cccc3ccccc23)c1C(=O)O	26.9µM*	-1.3%	-4.1%	1.0%	-1.8%	-4.9%
Brc1ccccc1OCCCCn1cnc2ccccc21	10.7µM*	1.3%	?	-3.6%	-46.0%	-0.7%
COCCN(CCOC)c1ncnc2c1c(-c1ccccc1)cn2-c1ccc(C)c(Cl)c1	-7.6%	.	.	.	.	.
Cc1ccc(Cl)cc1NC(=O)C1CCN(S(=O)(=O)c2cccc3nonc23)CC1	-2.0%	.	.	.	-3.6%	.
CCOC(=O)c1cccc(NC(=O)c2cnn(-c3ccccc3)c2-n2cccc2)c1	-10.7%	.	.	.	-40.2%	.
O=C(NCC(c1ccc2c(c1)OCO2)N1CCOCC1)c1cccc(Cl)c1 (stereo not given)	-8.3%	.	.	.	.	.
COc1ccc(Cc2nc(-c3ccncc3)no2)cc1	?	2.2%	8.1%	2.3%	.	-14.3%
COc1ccc(C(=O)O/N=C(\N)c2ccccc2)cc1OC	10.7µM*	.	20.6µM*	2.82µM*	.	3.55µM*
Cc1ccc(C)c(OCC(=O)N/N=C\c2cccn2C)c1	3.0%	3.1%	-2.3%	0.1%	4.5%	-3.4%
O=C(Nc1cccnc1)c1ccc(C(=O)Nc2cccnc2)cc1	-0.9%	-1.6%	-0.2%	-2.0%	.	0.0%
COc1ccc(C2NC(=O)CS2)cc1OC (stereo not given)	-0.3%	0.1%	2.6%	-2.3%	11.2%	0.3%
CCN(c1ccccc1)c1nnc(NC(=O)Nc2ccc(Br)cc2F)s1	5.1%	.	.	.	.	.
O=C(CSc1nnc(NC2CCCCC2)s1)Nc1ccc2c(c1)C(=O)c1ccccc1C2=O	?	0.1%	6.3%	3.55µM*	11.2µM*	2.82µM*
CC(C)(C)C(=O)[C@H]1[C@H](c2ccccc2)[C@@]2(N=C(c3ccccc3)OC2=O)C2c3ccccc3C=NN21 (stereo not given in full)	15.1µM*	-0.6%	2.9%	0.0%	13.1%	-1.1%
CCOc1cccc(/C=N/N2C(C)CCCC2C)c1O (stereo not given)	16.9µM*	.	6.5%	-0.6%	.	3.6%
CCc1ccc(N=C2NC(=O)/C(=C/c3ccc(OCC(=O)O)cc3)S2)cc1	6.01µM*	.	-1.0%	2.0%	.	-11.3%
O=C(Nc1ccc2nc(-c3ccco3)c(-c3ccco3)nc2c1)NC1CC1	6.01µM*	-2.0%	0.1%	18.0%	-19.2%	27.7%
CCOc1ccc2nc(SCC(=O)NCc3ccc4c(c3)OCO4)[nH]c2c1	0.6%	-0.4%	-1.9%	-2.3%	-12.2%	0.7%
CCOc1ccccc1CNC(=O)C1CCN(c2nc3ccccc3nc2C(F)(F)F)CC1	-2.3%	.	.	.	.	.

Compound activity deposited in PubChem by National Center for Advancing Translational Sciences (NCATS).
